{"source": "the supplement of paper PMC6555819", "data": [{"test_system": "VDR:RXRa (NR concentration 270 nM, RXRa partner concentration 90 nM)", "assay": "PBM binding z-score (relative to random genomic background probes); higher = stronger binding; sequences stand for … in GC…GCGATTGACAGCGTAGAATGAAGG", "experimental": "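Protein-binding microarray (Agilent 4x180K custom design, double-stranded 60-nt probes: 5' GC cap, 34-nt variable region, 24-nt constant primer region; full probe sequence given). Purified or IVT nuclear receptor:RXRα heterodimers (3:1 NR:RXRα, mostly 270:90 nM) or homodimers were incubated for 1 h in PBS with 2% milk and no ligand, then detected with Alexa488 antibodies. Fluorescence from o1-orientation probes (~5 replicates averaged) was converted to z-scores against 500 random hg19 background probes. Variable regions are seed direct-repeat (DR0–DR5) sites, all their single-nucleotide variants and half-site ablations.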", "values": [{"sequence": "ATATGTAGGTTATCGGGCCATTCAGTTTGCGCAT", "PBM binding z-score": 1.14}, {"sequence": "ACAGACAGGTGAGGGAAGGTAACTCAGCTGGACG", "PBM binding z-score": -0.405}, {"sequence": "CGTCCAAGGTCAGAGAGGTCAGCGAATGCCGAGT", "PBM binding z-score": 7.48}, {"sequence": "AGTCAAAGTTCACTAGGTAACGTTAGATTCAGCT", "PBM binding z-score": 4.07}, {"sequence": "GCTATTAGTTGAAAGAGCAACCGAATGATTCTCG", "PBM binding z-score": -0.419}, {"sequence": "CCTACTGAGCCAAAGGTCATTGATTCCAATGCTC", "PBM binding z-score": 4.81}, {"sequence": "ATCTCTAGCTAAAGTTCAGTGAAAGATCGATAGA", "PBM binding z-score": 1.49}, {"sequence": "TCTCAGAGGACACGAAGGTCAGAGCTTTCCAGAG", "PBM binding z-score": 2.75}, {"sequence": "TTACCAAGGTGAAAGGTCCTTGATGCACGCCTTG", "PBM binding z-score": 0.75}, {"sequence": "CAAACTAGGTCACATAGGTCAAAGTCCGTGCGTA", "PBM binding z-score": 6.27}, {"sequence": "CAAACTCGGTCACGAAAGGTCAAAGTCGAATGAC", "PBM binding z-score": 5.86}, {"sequence": "TAGCCTAGGTCAGATTGGGCCAGTATACGCTATA", "PBM binding z-score": 0.524}, {"sequence": "AGAATGTGGTTACCAAAGATCAGGGAAACGCTTG", "PBM binding z-score": -0.233}, {"sequence": "ACTATTAGTTGAGACCAGGGCAACCGATAGGTTG", "PBM binding z-score": -0.036}, {"sequence": "ACTTGTTGGTCAGCTGAGGTCACACACAATTCGG", "PBM binding z-score": 4.61}, {"sequence": "CAACCTAGGTCAGGGCCAGTATAGGAGGAACGTT", "PBM binding z-score": 0.746}, {"sequence": "TCTAGTTGGTCAAAGATCACACACTCGAAATGCG", "PBM binding z-score": 1.29}, {"sequence": "ATCGAAAGGTCGAAGGTGAGTATACCCACCCGAA", "PBM binding z-score": 2.91}, {"sequence": "CCTATTAGTTGACCATACGGGCAACCGAAGCTCG", "PBM binding z-score": 0.598}, {"sequence": "CTCGAAGGGTCGGTTGAGGTGAGTATACGGATAA", "PBM binding z-score": 1.25}, {"sequence": "CTCGAAAGGTCGGCTGAGGTGAGTATACGGATAA", "PBM binding z-score": 2.95}, {"sequence": "GCTAGTTGGTCAGTAGAAGGTCACACACCGGTCG", "PBM binding z-score": 2.65}, {"sequence": "CCTCGGAGGACACAAGGTCAGAGCTGTCCGCTTT", "PBM binding z-score": 1.88}, {"sequence": "TCATATAGGTAAAAGCTAGGTGAAAGTCCGATCT", "PBM binding z-score": 0.608}, {"sequence": "ATTAGTTGGTCAGCTGAGGTCACACACAATTCGG", "PBM binding z-score": 4.76}, {"sequence": "AGAATGAGGTTAAGATCAGGGAAACAGAATACAT", "PBM binding z-score": 1.19}, {"sequence": "ACAGAGAGGTGAGTGAAGGTAACTCAGCTGGACG", "PBM binding z-score": 0.13}, {"sequence": "CCTAGCAGGCCAATCTGGGCCACTCAAGGCTTGA", "PBM binding z-score": -0.783}, {"sequence": "ACATACGGGTCAACGAGGTTATAGCACGCGTATA", "PBM binding z-score": 7.57}, {"sequence": "CTCGAAAGGTCGTGCTCAGGTGAGAATACCAAAC", "PBM binding z-score": 3.39}, {"sequence": "CCTACTGGGCCAAGGTGATTGATCAGTCAAAGCA", "PBM binding z-score": -0.746}, {"sequence": "GCTCGGAGGACAAGGTCAGAGCGTTGTCCGTAGA", "PBM binding z-score": 1.67}, {"sequence": "CGAACTAGGTCAAAACAGGACAGTGAAGGATGAT", "PBM binding z-score": 1.99}, {"sequence": "TCTATTAGTTGAAGGGCAATCGACGAGTCCGTTT", "PBM binding z-score": 1.02}, {"sequence": "ATATGGAGGTTACATCCGGGTCATTCAGGCTATG", "PBM binding z-score": 5.05}, {"sequence": "TCATATAGGTAAACAGGAGAAAGTCCGTAAGTTA", "PBM binding z-score": 0.716}, {"sequence": "CCAGCCAGGTGAGAAGGTAACTCAGCCTCGATTA", "PBM binding z-score": -0.314}, {"sequence": "ACTAGCAGGCCATGTTTGGGTCACTCAAACAAAG", "PBM binding z-score": 0.631}, {"sequence": "ATCTCTAGTTAACCAAGTTCAGTGAATGCCGAAC", "PBM binding z-score": 2.46}, {"sequence": "CTAACTAGGTCATCCAGGACAGTGAATACATTGA", "PBM binding z-score": 4.72}]}]}
